Laboratory results from PubChem BioAssay (NCATS).
Results filed as inconclusive are left out. Calls of active or inactive are those of the source. Unless noted, calls follow the shape of the dose curve; as a rule, active = well fitted curve in the direction sought with a large enough effect; inconclusive = small, poorly fitted or top-dose-only effect, or another doubt; inactive = no such curve, though single readings can be large; an effect the other way counts as inactive or inconclusive.

What was measured:
[1] = HepG2 viability counterscreen (readout 2: ATP content) against the NCATS DSHEA and TCM libraries (AID 1794840); details: ATP content luminescence; series mostly up to 27.3 µM; also: 0% is about no effect
How it was run: (§1)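 Same wells read twice: first fluorescence from cleaved GF-AFC substrate (25 uM final, 30 min, 37C) for live-cell protease, then CellTiter-Glo luminescence after 30 min at room temperature for ATP. HepG2 cells were exposed ~24 h to substances.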

[2] = HepG2 viability counterscreen (readout 1: protease activity) against the NCATS DSHEA and TCM libraries (AID 1794841); details: qHTS concentration series; series mostly up to 27.3 µM;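 also: cells exposed to compounds for about 24 h before the protease read; 0% is about no effect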
How it was run: as §1

[3] = target: Cytochrome P450 3A4 (Homo sapiens) (UniProt P08684); experiment: qHTS for inhibitors of CYP3A4 against the NCATS DSHEA and TCM libraries (AID 1919971); details: recombinant CYP3A4 enzyme activity, luminescence qHTS; series mostly up to 34.1 µM; also: potency is read from the fitted curve at half-maximal effect;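 as to activity change, negative = inhibition: % is scaled to controls: 0 for no effect and ±100 for the full control effect; inhibition lowers luminescence from luciferin made by CYP3A4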
Chain of Cytochrome P450 3A4 (Homo sapiens) (P08684 whole entry, looked up): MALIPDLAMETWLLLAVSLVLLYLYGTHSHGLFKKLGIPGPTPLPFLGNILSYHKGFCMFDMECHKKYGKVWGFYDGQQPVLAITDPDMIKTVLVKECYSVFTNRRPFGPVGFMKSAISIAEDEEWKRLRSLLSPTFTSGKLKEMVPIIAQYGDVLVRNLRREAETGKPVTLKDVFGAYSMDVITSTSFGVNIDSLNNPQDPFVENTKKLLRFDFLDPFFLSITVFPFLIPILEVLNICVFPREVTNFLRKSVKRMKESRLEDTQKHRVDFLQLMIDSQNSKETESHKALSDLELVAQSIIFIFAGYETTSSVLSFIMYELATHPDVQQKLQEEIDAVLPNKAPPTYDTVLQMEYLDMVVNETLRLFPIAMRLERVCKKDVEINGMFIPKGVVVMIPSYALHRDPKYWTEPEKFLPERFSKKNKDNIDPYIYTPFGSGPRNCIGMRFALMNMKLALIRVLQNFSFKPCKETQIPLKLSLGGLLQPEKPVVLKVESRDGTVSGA
How it was run: (§2)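 Luminescent P450-Glo format: compounds preincubated 15 min with enzyme and luciferin substrate, reaction run 30-45 min after NADPH regeneration solution. Intraplate controls: ketoconazole for CYP3A4 and CYP2C19, sulfaphenazole for CYP2C9.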

[4] = target: Cytochrome P450 2D6 (Homo sapiens) (UniProt P10635); experiment: qHTS for inhibitors of CYP2D6 against the NCATS DSHEA and TCM libraries (AID 1919972); details: CYP2D6 enzymatic inhibition, luminescence qHTS; series mostly up to 34.1 µM; also: % is scaled to controls: 0 for no effect and ±100 for the full control effect
Chain of Cytochrome P450 2D6 (Homo sapiens) (P10635 whole entry, looked up): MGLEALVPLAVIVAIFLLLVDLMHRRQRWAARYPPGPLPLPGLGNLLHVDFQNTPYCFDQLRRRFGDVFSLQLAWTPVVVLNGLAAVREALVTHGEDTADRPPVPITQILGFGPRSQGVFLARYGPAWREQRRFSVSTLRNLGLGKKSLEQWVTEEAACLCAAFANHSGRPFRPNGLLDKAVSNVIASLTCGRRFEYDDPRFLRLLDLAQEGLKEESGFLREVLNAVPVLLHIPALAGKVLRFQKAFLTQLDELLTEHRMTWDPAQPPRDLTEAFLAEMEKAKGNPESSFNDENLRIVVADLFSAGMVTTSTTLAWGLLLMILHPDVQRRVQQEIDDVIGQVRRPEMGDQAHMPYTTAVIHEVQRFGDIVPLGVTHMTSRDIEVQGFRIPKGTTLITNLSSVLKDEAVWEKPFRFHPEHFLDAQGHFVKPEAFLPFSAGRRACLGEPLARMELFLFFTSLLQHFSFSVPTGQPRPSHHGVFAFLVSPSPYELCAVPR
How it was run: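 Luminescent P450-Glo read-out of CYP2D6 turnover of a luciferin substrate after NADPH-driven reaction of 30-45 min at room temperature. Compounds were first preincubated 15 min with enzyme at titrated concentrations; quinidine was the intraplate control.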

[5] = KB-3-1 P-gp reporter qHTS against the NCATS DSHEA and TCM libraries (AID 1919975); details: KB-3-1 parental cells, CellTiter-Glo luminescence viability, 72 h; series mostly up to 26.1 µM; also: 0% is about no effect
How it was run: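 KB-3-1 parental line, 1536-well qHTS: cells seeded, ~4 h attachment, pintool compound addition, ~72 h at 37C, then CellTiter-Glo, 30 min RT, luminescence. Concentration-response format.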

[6] = qHTS Counterscreen for compound interference against the NCATS DSHEA and TCM libraries (AID 1919978); details: firefly luciferase detection reagent interference, luminescence;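 also: compounds preincubated with 1 µM D-luciferin or buffer before detection reagent; % of control where 0% means no effect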
How it was run: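 Compounds, titrated from 19.5 nM to 39.8 uM final, were pinned onto 1 uM D-luciferin or plain 100 mM potassium phosphate. After 15 min at room temperature, luciferin detection reagent was added for 30 min before the luminescence read.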

[7] = Dual reporter qHTS for agonist of Pregnane X Receptor (hPXR) against the NCATS DSHEA and TCM libraries: Fluorescence readout (AID 1920058); details: PXR dual reporter cells; series mostly up to 40 µM; also: 0% is about no effect
How it was run: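 hPXR-Luc HepG2 cells, 2000/well in charcoal-stripped serum, attached 5 h, dosed for ~24 h at 37 °C. Fluorescence read is CellTiter-Fluor viability (Ex/Em 405/540 nm); rifampicin positive, tetraoctyl ammonium bromide (92 µM) cytotoxicity controls.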

[8] = target: Nuclear receptor subfamily 1 group I member 2 (Homo sapiens) (UniProt O75469); experiment: Dual reporter qHTS for agonist of Pregnane X Receptor (hPXR) against the NCATS DSHEA and TCM libraries: Luminescence readout (AID 1920059); details: hPXR dual reporter cells, luciferase luminescence agonist; series mostly up to 40 µM; also: potency is read from the fitted curve at half-maximal effect; as to activation: 0% is about no effect
Chain of Nuclear receptor subfamily 1 group I member 2 (Homo sapiens) (O75469 whole entry, looked up): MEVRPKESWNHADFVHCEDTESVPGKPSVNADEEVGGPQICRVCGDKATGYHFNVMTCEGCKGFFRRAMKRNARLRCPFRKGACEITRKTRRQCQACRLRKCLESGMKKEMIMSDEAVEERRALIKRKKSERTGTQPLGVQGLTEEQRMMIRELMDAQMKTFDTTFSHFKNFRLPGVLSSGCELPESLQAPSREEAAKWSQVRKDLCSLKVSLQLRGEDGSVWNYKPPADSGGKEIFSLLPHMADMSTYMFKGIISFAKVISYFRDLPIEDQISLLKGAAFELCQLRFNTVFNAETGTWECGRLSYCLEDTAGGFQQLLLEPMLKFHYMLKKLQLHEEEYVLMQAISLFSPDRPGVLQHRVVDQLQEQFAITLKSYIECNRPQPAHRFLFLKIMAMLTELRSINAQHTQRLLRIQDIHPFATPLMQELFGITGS
How it was run: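 hPXR-LucHepG2 cells in phenol red-free DMEM with 5% charcoal-stripped FBS, 2000 cells/well, attached 5 h, then exposed 24 h at 37C to compounds; rifampicin as positive agonist control (2.8 nM–92 uM). Luciferase luminescence read.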

[9] = target: Nuclear receptor subfamily 1 group I member 2 (Homo sapiens) (UniProt O75469); experiment: Dual reporter qHTS for antagonist of Pregnane X Receptor (hPXR) against the NCATS DSHEA and TCM libraries: Luminescence Readout (AID 1920060); details: hPXR dual reporter cells, luciferase luminescence, antagonist mode; series mostly up to 40 µM; also: 0% is about no effect
How it was run: (§3)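 Rifampicin-stimulated (2 uM final) hPXR-luciferase HepG2 cells were treated for 24 h with DSNP/TCM substances. Viability came from CellTiter-Fluor fluorescence, reporter activity from ONE-Glo luminescence.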

[10] = Dual reporter qHTS for antagonist of Pregnane X Receptor (hPXR) against the NCATS DSHEA and TCM libraries: Fluorescence Readout (AID 1920061); details: PXR dual reporter cells, antagonist mode; series mostly up to 40 µM; also: 0% is about no effect
How it was run: as §3

[11] = Viability counterscreen for antagonist of constitutive androstane receptor (CAR) against the NCATS DSHEA and TCM libraries (AID 1794837); details: CAR reporter cell line viability counterscreen, qHTS; series mostly up to 40 µM;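 also: compound exposure lasted 24 h before viability reading; 0% is about no effect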
How it was run: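 Cells: HepG2 line carrying CYP2B6 reporter and hCAR, seeded and attached 5 h. Then pin-transferred test substances plus agonist CITCO at 48 uM final; 24 h incubation; fluorogenic viability reagent, 1 h.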

[12] = Viability counterscreen for agonist of constitutive androstane receptor (CAR) against the NCATS DSHEA and TCM libraries (AID 1794838); details: HepG2 cell viability counterscreen, CAR agonist assay, co-treated with 0.75 µM CAR antagonist; series mostly up to 40 µM;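 also: HepG2 cells with CYP2B6 reporter and hCAR plus 0.75 µM PK11195 antagonist; 0% is about no effect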
How it was run: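 Cell health was measured as CellTiter-Fluor signal in HepG2-CYP2B6-hCAR cells treated for 24 h with substances alongside the hCAR antagonist PK11195 (0.75 uM final).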

[13] = target: Cytochrome P450 2C19 (Homo sapiens) (UniProt P33261); experiment: qHTS for inhibitors of CYP2C19 against the NCATS DSHEA and TCM libraries (AID 1919974); details: CYP2C19 enzyme inhibition, luminescence qHTS; series mostly up to 34.1 µM;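 also: luminescence from luciferin released by CYP2C19 oxidation of a pro-luciferin substrate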; also: potency is read from the fitted curve at half-maximal effect; as to activity change, negative = inhibition: % is scaled to controls: 0 for no effect and ±100 for the full control effect
Chain of Cytochrome P450 2C19 (Homo sapiens) (P33261 whole entry, looked up): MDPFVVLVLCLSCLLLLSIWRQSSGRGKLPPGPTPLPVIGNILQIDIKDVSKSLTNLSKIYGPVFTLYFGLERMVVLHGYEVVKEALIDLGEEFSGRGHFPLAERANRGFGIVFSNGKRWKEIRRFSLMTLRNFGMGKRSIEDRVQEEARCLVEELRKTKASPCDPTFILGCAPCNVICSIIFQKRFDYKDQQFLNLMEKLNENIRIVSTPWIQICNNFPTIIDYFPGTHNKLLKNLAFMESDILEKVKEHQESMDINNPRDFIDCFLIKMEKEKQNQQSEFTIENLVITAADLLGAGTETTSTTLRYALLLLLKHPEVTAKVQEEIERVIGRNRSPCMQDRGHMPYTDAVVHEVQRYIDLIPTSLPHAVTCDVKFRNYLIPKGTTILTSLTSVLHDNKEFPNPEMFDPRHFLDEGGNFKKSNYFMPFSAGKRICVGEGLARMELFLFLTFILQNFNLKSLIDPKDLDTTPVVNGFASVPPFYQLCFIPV
How it was run: as §2

[14] = target: Nuclear receptor subfamily 1 group I member 3 (Homo sapiens) (UniProt Q14994); experiment: Primary qHTS for agonist of constitutive androstane receptor (CAR) against the NCATS DSHEA and TCM libraries (AID 1794839); details: CAR agonist reporter cells, qHTS luminescence, CAR antagonist co-added at 0.75 µM; series mostly up to 40 µM; also: potency is read from the fitted curve at half-maximal effect;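 as to activation: HepG2 cells expressing human CAR with a CYP2B6 reporter plus PK11195 antagonist; 0% is about no effect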
Chain of Nuclear receptor subfamily 1 group I member 3 (Homo sapiens) (Q14994 whole entry, looked up): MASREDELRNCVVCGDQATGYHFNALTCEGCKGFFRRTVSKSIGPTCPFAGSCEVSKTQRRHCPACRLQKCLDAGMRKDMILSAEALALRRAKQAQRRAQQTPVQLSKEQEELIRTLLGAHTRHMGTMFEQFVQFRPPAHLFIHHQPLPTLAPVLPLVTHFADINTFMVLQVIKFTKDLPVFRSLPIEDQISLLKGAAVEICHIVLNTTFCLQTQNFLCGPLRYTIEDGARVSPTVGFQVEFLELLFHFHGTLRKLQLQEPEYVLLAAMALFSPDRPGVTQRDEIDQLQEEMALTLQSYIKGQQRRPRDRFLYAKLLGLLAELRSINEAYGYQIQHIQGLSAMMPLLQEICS
How it was run: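 qHTS, agonist mode: HepG2-CYP2B6-hCAR, 2,500 cells/well, 5 h attach; cpds + PK11195 0.75 µM final; 24 h, 37 °C, 5% CO2. Readouts: CellTiter-Fluor (405/540 nm), then ONE-Glo luminescence.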

[15] = target: Glucocorticoid receptor (Homo sapiens) (UniProt P04150); experiment: GR-EFC Redistribution (AID 451; calls by dose curve; also: potency is read from the fitted curve at half-maximal effect); details: CHO-K1 GR-EFC translocation, beta-gal luminescence, 2 h
Chain of Glucocorticoid receptor (Homo sapiens) (P04150 whole entry, looked up, the tested form may be a part): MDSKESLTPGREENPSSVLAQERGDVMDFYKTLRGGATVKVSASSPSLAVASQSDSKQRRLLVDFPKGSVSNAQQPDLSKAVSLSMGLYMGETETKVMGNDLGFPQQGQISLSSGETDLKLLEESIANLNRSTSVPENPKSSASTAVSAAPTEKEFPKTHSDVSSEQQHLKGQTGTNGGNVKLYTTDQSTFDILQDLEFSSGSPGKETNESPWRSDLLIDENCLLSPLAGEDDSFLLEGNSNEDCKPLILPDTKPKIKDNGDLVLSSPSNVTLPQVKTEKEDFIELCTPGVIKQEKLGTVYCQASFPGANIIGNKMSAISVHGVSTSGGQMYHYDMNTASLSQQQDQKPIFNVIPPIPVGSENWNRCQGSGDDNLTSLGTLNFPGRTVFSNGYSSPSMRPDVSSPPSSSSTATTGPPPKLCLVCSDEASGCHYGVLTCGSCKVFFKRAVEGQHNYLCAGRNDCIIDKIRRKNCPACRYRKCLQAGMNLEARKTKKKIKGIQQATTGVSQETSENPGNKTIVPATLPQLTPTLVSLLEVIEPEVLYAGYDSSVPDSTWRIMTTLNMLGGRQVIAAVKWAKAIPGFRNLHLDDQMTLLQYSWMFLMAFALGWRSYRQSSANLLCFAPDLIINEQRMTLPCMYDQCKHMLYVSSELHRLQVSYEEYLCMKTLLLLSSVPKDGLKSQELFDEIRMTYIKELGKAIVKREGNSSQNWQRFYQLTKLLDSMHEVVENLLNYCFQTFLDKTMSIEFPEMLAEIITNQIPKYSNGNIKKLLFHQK
How it was run: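 CHO-K1 cells stably expressing nuclear-localized β-gal enzyme acceptor and GR fused C-terminally to the enzyme donor fragment; ligand-driven nuclear translocation restores β-gal by complementation. Compounds titrated up to 46 uM final, 2 h at 37 °C; luminescence read.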

[16] = target: Mitogen-activated protein kinase 10 (Mus musculus) (UniProt Q61831); experiment: JNK3 AlphaScreen Assay (AID 530; active = well fitted curve in either direction with a large enough effect, not every such curve was filed as active;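 also: kinase came from lysate of stimulated human HepG2 cells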; also: potency is read from the fitted curve at half-maximal effect;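 as to activity change, negative = inhibition: signal reports phosphorylation of biotinylated GST-cJun 1-79 at Ser73 with 10 µM ATP; % is scaled to controls: 0 for no effect and ±100 for the full control effect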); details: JNK3 lysate, c-Jun phosphorylation; series mostly up to 57.1 µM
How it was run: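 Inhibitors reduce antibody binding to phosphorylated biotin-cJun, lowering AlphaScreen luminescence. Lysates from HepG2 cells pre-activated by IL-1beta plus TNF-alpha supplied JNK3; compounds were titrated.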

CCCCCC/C=C/CCCCCCCCCC(=O)O
inactive: outcome [1] | outcome [2] | Potency [3] | Potency [4] | outcome [5] | max response [6] 3.83% | outcome [7] | Potency [8] | outcome [9] | outcome [10]

Oc1cc(O)c2c(c1)O[C@@H](c1cc(O)c(O)c(O)c1)[C@H](O)C2
active: Potency [13] 3.55 µM
inactive: outcome [11] | outcome [12] | outcome [2] | Potency [3] | Potency [4] | outcome [5] | outcome [9] | outcome [10]

CCCCCC(=O)O
inactive: outcome [1] | outcome [2] | Potency [3] | Potency [4] | Potency [13] | outcome [5] | max response [6] -1.64% | outcome [7] | Potency [8] | outcome [9] | outcome [10]

CCCCCCCCCCCCCCCCCCCCCCCCCCCCCCO
inactive: viability change, negative = cytotoxic [11] -4.15% [at 5 µM] | activity change, negative = cytotoxicity [12] 8.74% [at 5 µM] | activation [14] -23.2% [at 5 µM] | activity change, negative = inhibition [2] 5.84% [at 3.42 µM] | activity change, negative = inhibition [3] 9.22% [at 4.27 µM] | activity change, negative = inhibition [4] -0.757% [at 4.27 µM] | activity change, negative = inhibition [13] 9.51% [at 4.27 µM] | activity change, negative = inhibition [5] -11% [at 3.26 µM] | max response [6] -2.33% | activation [8] -7.37% [at 5 µM] | activity change, negative = inhibition [9] -14.7% [at 5 µM] | activity change, negative = inhibition [10] 2.96% [at 5 µM]

CC(C)[C@H](C)CC[C@@H](C)[C@H]1CC[C@H]2[C@@H]3CC=C4C[C@@H](O)CC[C@]4(C)[C@H]3CC[C@]12C
inactive: outcome [11] | outcome [12] | Potency [14] | outcome [2] | Potency [3] | Potency [4] | Potency [13] | outcome [5] | outcome [7] | Potency [8] | outcome [9] | outcome [10]

CC(C)=CCC[C@](C)(O[C@@H]1O[C@H](CO)[C@@H](O)[C@H](O)[C@H]1O)[C@H]1CC[C@]2(C)[C@@H]1[C@H](O)C[C@@H]1[C@@]3(C)CC[C@H](O[C@@H]4O[C@H](CO)[C@@H](O)[C@H](O)[C@H]4O[C@@H]4O[C@H](CO)[C@@H](O)[C@H](O)[C@H]4O)C(C)(C)[C@@H]3CC[C@]12C
inactive: outcome [11] | outcome [12] | Potency [14] | outcome [2] | Potency [3] | Potency [13] | outcome [5] | max response [6] 4.23% | Potency [8] | outcome [9] | outcome [10]

O=c1cc(-c2ccc(O)c(O)c2)oc2cc(O[C@@H]3O[C@@H](CO)[C@@H](O)[C@@H](O)[C@H]3O)cc(O)c12
inactive: Potency [15] > 46 µM | outcome [12] | outcome [1] | outcome [2] | Potency [3] | Potency [4] | outcome [5] | max response [6] 0.762% | Potency [8] | outcome [9]
active: Potency [16] 7.94 µM | Potency [14] 28.2 µM | Potency [13] 3.55 µM

O=c1c(O[C@@H]2O[C@H](CO)[C@H](O)[C@H](O)[C@H]2O)c(-c2ccc(O)c(O)c2)oc2cc(O)cc(O)c12
inactive: outcome [11] | outcome [12] | outcome [1] | outcome [2] | Potency [4] | outcome [5] | max response [6] 1.88% | outcome [7] | Potency [8] | outcome [9] | outcome [10]
active: Potency [13] 3.55 µM

C=CCc1ccc(OC)c(OC)c1
inactive: Potency [16] | outcome [2] | Potency [3] | Potency [4] | Potency [13] | outcome [5] | max response [6] -1.2% | Potency [8] | outcome [9] | outcome [10]

CCCCC/C=C/C(=O)CCc1ccc(O)c(OC)c1
inactive: outcome [11] | outcome [12] | Potency [14] | outcome [2] | outcome [5] | max response [6] 4.24% | outcome [7] | outcome [9] | outcome [10]
active: Potency [3] 17.8 µM | Potency [13] 7.08 µM | Potency [8] 31.6 µM

C=CC(=C)CCC=C(C)C
inactive: Potency [16] | outcome [11] | outcome [12] | Potency [14] | outcome [2] | Potency [3] | Potency [4] | Potency [13] | outcome [5] | max response [6] 1.58% | Potency [8] | outcome [9] | outcome [10]
